# AI-2 QS mod = Vibrio harveyi AI-2 quorum sensing modulation; Vibrio harveyi JMH597 AI-2 luminescence/OD600 ratio, 9 h; active compounds read low; strain lacks LuxN and CqsS sensors; 0 = neutral-control median; AID 2094; 300,000 compounds, 0.4% hits; activity change, % at 7.5 µM; in the data active = activity change below about -75%, passing the limit was not always enough; inconclusive = no clear call, values can overlap the other calls;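 also: luminescence divided by OD600 gain over 9 h not by final OD600 alone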
# HIF activator = HIF pathway transcriptional activation | U2OS HRE-luciferase reporter, luminescence; normalized: DMSO 0%, desferrioxamine 100% | activation, % at 7.5 µM (by protocol) | 300,000 compounds, 0.32% hits | AID 1910;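 active = mean activation of at least 10% of the iron chelator positive control signal, with at least half of replicates also reaching 10%; inconclusive = mean and replicate majority disagree about reaching 10%; inactive = mean and most replicates under 10%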
# Mot1-301 SUMO = blocks SUMOylation pathway, rescuing yeast Mot1-301 growth; S. cerevisiae Mot1-301 growth rescue, ATP luminescence, 38.5C; percent above DMSO median, 100 means doubled; growth rescue, % at 18.8 µM; 320,000 compounds, 1% hits;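 active = every valid replicate shows activation above 250% relative to neutral control wells; inactive = the rest, any valid replicate at or below 250%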
# ALR H2O2 inh = human ALR oxidase inhibition via reduced H2O2; 290,000 compounds, 3.8% hits; P55789; inhibition, % (no concentration beside the values); purified ALR, DTT oxidation, H2O2 HRP-luminol luminescence;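 active = mean replicate inhibition above about 79%, with every replicate also reaching it, limit read from the data; inconclusive = only one of the two criteria met; inactive = mean below limit and not every replicate reaching it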
# Target sequence (P55789 whole entry, looked up): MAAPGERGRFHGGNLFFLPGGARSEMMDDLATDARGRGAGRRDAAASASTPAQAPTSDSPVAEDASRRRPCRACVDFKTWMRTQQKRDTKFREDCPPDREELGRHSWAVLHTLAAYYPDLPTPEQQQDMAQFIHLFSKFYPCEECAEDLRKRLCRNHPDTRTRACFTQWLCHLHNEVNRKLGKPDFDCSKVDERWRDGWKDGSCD
# Numbers stand for hits; n = inactive; u = inconclusive; x = no result given. Sampled rows, rich in hits. Any-hit rate of the full collection: about 4.8%.
SMILES,AI-2 QS mod,HIF activator,Mot1-301 SUMO,ALR H2O2 inh
CCN(CCS(=O)(=O)c1ccc(Br)cc1)Cc1nc2ccccc2c(=O)[nH]1,x,x,n,n
Cc1c[nH]c2cccc(OCC(CNC(C)(C)C)OC(=O)c3ccccc3)c12 (configuration not stated),n,n,n,81
Cc1c(Cc2ccccc2)c(=O)oc2cc(O)cc(O)c12,n,n,n,78
CCOC(=O)c1cc(C#N)c(SCC(=O)Nc2ccc(C(C)=O)cc2)[nH]c1=O,n,n,n,98.9
COc1ccc(OCc2nnc(SCC(=O)N3C(C)CCCC3C)o2)cc1 (configuration not stated),n,n,n,n
Cc1ccc(N2NC(=O)/C(=C/c3ccc(-c4ccc(Cl)c(C(=O)O)c4)o3)C2=O)cc1C,n,n,n,n
CC(Sc1ccc2c(c1)OCCO2)C(=O)Nc1ncc(Cl)cc1Cl (configuration not stated),n,n,n,99
COc1ccc(CC(=O)Nc2ccc(/C(C)=N\NC(=O)c3ccc(Br)o3)cc2)cc1,n,n,x,x
COc1ccc(NC(=O)CCc2nnc3ccc(N4CCC(C)CC4)nn23)cc1,n,n,n,n
Cc1cc(C(=O)Nc2ccccc2N2CCOCC2)ccc1[N+](=O)[O-],n,n,n,n
COc1ccc(C(=O)C2CCCN(C(=O)c3noc4c3CCCC4)C2)c(C)c1 (configuration not stated),n,n,n,n
O=C(O)c1ccccc1-c1ccccc1C(=O)NCc1ccccc1Cl,n,n,n,n
COc1ccc(OC)c(NC(=O)CSc2ccc3nnc(-c4ccccn4)n3n2)c1,n,n,n,n
COc1ccc(N2CCN(C(=O)CNC(=O)c3cccc(Br)c3)CC2)cc1,n,n,n,n
COc1cc(/C=c2\sc3n(c2=O)CCCN=3)ccc1O,n,n,n,99
O=C(O)c1ccc(N=N/C(=N\Nc2ccc(C(=O)O)cc2)c2ccccc2)cc1,n,n,n,98
O=C(OCc1c(-c2ccccc2)ncc2ccccc12)c1ccccc1C(F)(F)F,x,x,n,n
CN(C)/N=C/c1ccc(OC(=O)c2cccc([N+](=O)[O-])c2)cc1,n,n,n,98
Cc1ccc(Nc2ccc(C(=O)O)cc2N)cc1,n,n,n,99
COc1ccc(C(=O)Oc2ccc(/C=N/Nc3ccc(Cl)c(C(=O)O)c3)cc2OC)cc1,n,n,n,n
CCCc1cc(=O)[nH]c(SCC(=O)Nc2ccc(N3CCCCC3)cc2)n1,x,x,n,n
CCOc1ccc(N2C(=O)Nc3ccccc3C2(O)C(=O)NCc2ccccc2)cc1 (configuration not stated),n,n,n,92
CCOc1ccc(NC(=O)CSc2nncc(=O)[nH]2)cc1,n,n,n,99.4
N#CCC(=O)Nc1ccc(C(=O)OCC(=O)NC(=O)Nc2ccc3c(c2)OCCO3)cc1,x,x,n,99.3
CCOc1ccccc1N(CC(=O)NC1CCCC1)S(=O)(=O)c1ccc(C)cc1,n,n,n,n
SMILES,AI-2 QS mod,HIF activator,Mot1-301 SUMO,ALR H2O2 inh
CC(=O)Nc1ccc(S(=O)(=O)N2CCN(C(=O)c3ncoc3-c3ccc(F)cc3)CC2)cc1,n,n,n,n
COc1ccc(C(=O)CCC(=O)N2CCN(c3ccc(C)cc3)C(C)C2)cc1 (configuration not stated),n,n,n,99.0
O=C(c1cc(-c2ccc(O)cc2)on1)N1CCCC1,n,n,n,99.0
Cn1cc(CC(=O)N2CCN(c3ccc(Cl)cc3)CC2)c2ccccc21,n,42.2,n,n
CC1(c2ccc3c(c2)OCCO3)NC(=O)N(CC(=O)Nc2ccccc2SCC#N)C1=O (configuration not stated),x,x,n,n
CCCc1cc(=O)[nH]c(SCC(=O)c2cc(C)n(C)c2C)n1,n,n,x,98
CN1CCN(Cc2nc3ccccc3c(=O)n2Cc2nc(-c3ccc4ccccc4c3)cs2)CC1,n,n,n,98
Cc1ccc(CN2C(=O)S/C(=C\c3ccccc3OCC(=O)O)C2=O)cc1,n,n,x,97
Brc1ccc2nc(-c3ccncc3)c(NC3CCCC3)n2c1,n,n,n,x
CCOc1ccc(NC(=O)CSc2nc(NS(=O)(=O)c3ccc(C)cc3)cc(=O)[nH]2)cc1,n,n,x,x
COc1ccccc1CNC(=O)COC(=O)c1nccnc1N,n,n,n,n
Cc1ccc(C2(C)NC(=O)N(CC(=O)Nc3ccc(Cl)c(S(=O)(=O)N4CCCCC4)c3)C2=O)cc1 (configuration not stated),n,n,n,n
CCOC(=O)C1CCCN(c2c(NCCCN(CC)c3cccc(C)c3)c(=O)c2=O)C1 (configuration not stated),n,n,n,98

# Compound activity as filed in PubChem BioAssay.
